Data as given in PubChem BioAssay (Tox21).
Inconclusive results are not listed. Calls of active or inactive are those of the source. Unless noted, the call rests on the fitted dose curve; in most records, active means well fitted curve in the direction sought with a large enough effect in the repeat runs; inconclusive means weak or mixed curves; inactive means no such curve, though single readings can be large; an effect the other way counts as inactive or inconclusive.

Tests used:
[1] = target: Retinoic acid receptor RXR-alpha (Homo sapiens) (UniProt P19793); experiment: qHTS assay to identify small molecule agonists of the RXR signaling pathway (AID 1159527; calls by dose curve; further: nearly all actives have a fitted effect of over 35% in size)
Chain of Retinoic acid receptor RXR-alpha (Homo sapiens) (P19793 whole entry, looked up): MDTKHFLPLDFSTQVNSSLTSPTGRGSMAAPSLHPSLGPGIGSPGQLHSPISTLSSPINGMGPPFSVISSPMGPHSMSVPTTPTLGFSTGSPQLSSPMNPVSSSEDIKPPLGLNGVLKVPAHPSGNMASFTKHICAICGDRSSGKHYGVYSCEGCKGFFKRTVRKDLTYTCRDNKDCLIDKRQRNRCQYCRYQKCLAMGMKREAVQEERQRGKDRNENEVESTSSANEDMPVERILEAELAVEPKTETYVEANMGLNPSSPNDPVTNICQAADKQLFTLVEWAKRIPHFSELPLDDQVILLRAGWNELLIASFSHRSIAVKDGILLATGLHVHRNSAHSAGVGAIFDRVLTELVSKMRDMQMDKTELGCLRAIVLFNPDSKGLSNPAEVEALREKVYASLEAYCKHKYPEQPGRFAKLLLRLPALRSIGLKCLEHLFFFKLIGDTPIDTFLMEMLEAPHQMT
Method in brief: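 Reporter activation is measured as beta-lactamase activity via FRET substrate cleavage (emission 460/530 nm) in HEK 293T cells expressing an RXR-alpha-driven bla construct, following 16 hr compound exposure at 37 C.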

[2] = qHTS assay to identify small molecule agonists of the RXR signaling pathway - cell viability counter screen (AID 1159529); further: series mostly up to about 77 µM; nearly all actives have a fitted effect of over 50% in size
Method in brief: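 Tox21 10K compounds were tested for cytotoxicity against GeneBLAzer RXR-alpha HEK 293T cells grown in 2% charcoal-stripped FBS. Exposure lasted 16 hr at 37 C, 5% CO2; viability read by CellTiter-Glo luminescence.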

[3] = qHTS assay to identify small molecule antagonists of the retinoid acid receptor (RAR) signaling pathway - cell viability counter screen (AID 1159551); further: nearly all actives have a fitted effect of over 35% in size
Method in brief: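 Following overnight attachment, C3RL4 reporter cells received DMSO-dissolved compounds and then retinol (1 uM final). Six hours later at 37 C, ATP content was measured by CellTiter-Glo luminescence.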

[4] = qHTS assay to identify small molecule antagonists of the retinoic acid receptor (RAR) signaling pathway (AID 1159552; further: nearly all actives have a fitted effect of over 50% in size)
Method in brief: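 Overnight-plated C3RL4 reporter cells get compound, then retinol to 1 uM final; plates sit 6 hr at 37 C, 5% CO2. A luciferase reagent is added and light output recorded after 30 min at room temperature.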

[5] = qHTS assay to identify small molecule agonists of the retinoic acid receptor (RAR) signaling pathway (AID 1159553)
Method in brief: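 Cell line C3RL4, RARE luciferase reporter. Treatment: compounds in DMSO, 6 hr, 37 C, 5% CO2, after overnight plating. Detection: luminescence, 30 min RT after reagent.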
On the % scale 0 is the no-effect control and ±100 the full control effect.

CC1=CCC(C(C)C)=CC1
inactive: Potency [1] | outcome [2] | outcome [3]

CCCCCCCCCCCCCC
inactive: Potency [1] | outcome [2] | outcome [3]

CCCCCCCCOS(=O)(=O)O
inactive: Potency [1] | outcome [2] | outcome [3]

ClCCCl
inactive: Potency [1] | outcome [2] | outcome [3]

O=C(O)CCSSCCC(=O)O
inactive: Potency [1] | outcome [2] | outcome [3] | outcome [4]

C=C(C)C(=O)OCC(C)(C)COC(=O)C(=C)C
inactive: Potency [1] | outcome [2] | outcome [3]

O=C(O)C(=O)Cc1ccccc1
inactive: Potency [1] | outcome [2] | outcome [3] | outcome [4]

CN(C)CCOCCO
inactive: Potency [1] | outcome [2] | outcome [3]

CC(=O)c1ccc2c(c1)Cc1ccccc1-2
inactive: Potency [1] | outcome [2] | outcome [3] | outcome [4]

CCCCCCOC(=O)CC
inactive: Potency [1] | outcome [2] | outcome [3]

Nc1ccc(S(=O)(=O)Nc2ccc(Cl)nn2)cc1
inactive: Potency [1] | outcome [2] | outcome [3]

O=C(O)c1cc(Cl)cc([N+](=O)[O-])c1Cl
inactive: Potency [1] | outcome [2] | outcome [3] | outcome [4]

Cc1[nH]cnc1-c1ccc(Cl)cc1
inactive: Potency [1] | outcome [2] | outcome [3] | outcome [4]

O=S(=O)(O)CCN1CCN(CCO)CC1
inactive: Potency [1] | outcome [2] | outcome [3]

CC(=O)Nc1ccc(S(=O)(=O)Nc2ccc([N+](=O)[O-])cc2)cc1
inactive: Potency [1] | outcome [2] | outcome [3] | outcome [4]

O=C(O)Cc1ccc(Cl)cc1Cl
inactive: Potency [1] | outcome [2] | outcome [3] | outcome [4]

C=CC(OCC)OCC
inactive: Potency [1] | outcome [2] | outcome [3] | outcome [4]

C=C(C)C(=O)OCc1ccccc1
inactive: Potency [1] | outcome [2] | outcome [3]

CCCCCCCCC1CCC(=O)O1 (configuration not stated)
inactive: Potency [1] | outcome [2] | outcome [3] | outcome [4]

C[Si](C)=O
inactive: activation [1] 8.36% [at 6.98 µM] | activity change, negative = cytotoxicity [2] 0.062% [at 6.97 µM] | activity change, negative = cytotoxicity [3] 3.8% [at 8.39 µM]

CCOC(=O)c1ccc(OC(=O)CCCCCN=C(N)N)cc1
inactive: Potency [1] | outcome [2] | outcome [3] | outcome [4]

CCO[Si](CCCS)(OCC)OCC
inactive: Potency [1] | outcome [2] | outcome [3] | outcome [4]

O=C(OCC1(COC(=O)c2cccnc2)CCCC(COC(=O)c2cccnc2)(COC(=O)c2cccnc2)C1O)c1cccnc1
inactive: Potency [1] | outcome [2] | outcome [3] | outcome [4] | Potency [5]

CCOC(=O)/C=C/c1ccccc1
inactive: Potency [1] | outcome [2] | outcome [3] | outcome [4]

CCCCCOC(=O)CCC
inactive: Potency [1] | outcome [2] | outcome [3] | outcome [4]

CC(C)c1ccc2cc(C(C)C)ccc2c1
inactive: Potency [1] | outcome [2] | outcome [3] | outcome [4]

CC(S)C(=O)NCC(=O)O (configuration not stated)
inactive: Potency [1] | outcome [2] | outcome [3] | outcome [4]

Nc1ccc2cc(S(=O)(=O)O)cc(O)c2c1
inactive: Potency [1] | outcome [2] | outcome [3] | outcome [4]
